The panel holds about 83,000 compounds, 20% with a hit somewhere; the sample as a whole holds those more often.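 Each cell line was grown in a 96-well plate and treated with one concentration of compound for 48 hours. Values below 10 were considered active.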 A number with no mark means an inactive call. The source made the active and inactive calls.
Tests used:
Test in all cases: NCI-60 one-dose screen, 48 h (100 = growth as untreated, 0 = no growth, -100 = all killed)
Conditions in all cases: 10 µM unless noted
SR leukemia = test system: SR leukemia
RPMI-8226 leukemia = test system: RPMI-8226 leukemia
OVCAR-8 ovarian = test system: OVCAR-8 ovarian
OVCAR-5 ovarian = test system: OVCAR-5 ovarian
OVCAR-4 ovarian = test system: OVCAR-4 ovarian
SK-OV-3 ovarian = test system: SK-OV-3 ovarian
IGROV1 ovarian = test system: IGROV1 ovarian
OVCAR-3 ovarian = test system: OVCAR-3 ovarian
HS 578T breast = test system: HS 578T breast
NCI/ADR-RES ovarian = test system: NCI/ADR-RES ovarian
T-47D breast = test system: T-47D breast
BT-549 breast = test system: BT-549 breast
MDA-MB-435 melanoma = test system: MDA-MB-435 melanoma
SW-620 colon = test system: SW-620 colon
MCF7 breast = test system: MCF7 breast
HCT-116 colon = test system: HCT-116 colon
HCC-2998 colon = test system: HCC-2998 colon
KM12 colon = test system: KM12 colon

With `COC1=CC(c2ccc[nH]2)=N/C1=C\c1[nH]c(C)c(C(=O)OCc2ccccc2)c1C` the growth (SR leukemia) was 9.69% (active), the growth (RPMI-8226 leukemia) was -18% (active) and the growth (OVCAR-8 ovarian) was -26.6% (active). The growth (OVCAR-5 ovarian) was -38.5% (active), the growth (OVCAR-4 ovarian) was -36.5% (active) and the growth (SK-OV-3 ovarian) was 7.66% (active). For the same molecule, the growth (IGROV1 ovarian) was -33.1% (active), the growth (OVCAR-3 ovarian) was -66% (active) and the growth (HS 578T breast) was -37% (active). The growth (NCI/ADR-RES ovarian) was 0.894% (active), the growth (T-47D breast) was -73.4% (active) and the growth (BT-549 breast) was -13.8% (active). The growth (MDA-MB-435 melanoma) was -69.7% (active), the growth (SW-620 colon) was -25.5% (active) and the growth (MCF7 breast) was -76.3% (active). The growth (HCT-116 colon) was -75.4% (active), the growth (HCC-2998 colon) was -54.5% (active) and the growth (KM12 colon) was -71.3% (active).
In the case of `O=C(Cn1c2c(c3ccccc31)CCCC2)Nc1ccc(-c2nc3ccccc3s2)cc1`, the growth (SR leukemia) is reported as 88.8%, the growth (RPMI-8226 leukemia) is reported as 116% and the growth (OVCAR-8 ovarian) is reported as 107%. The growth (OVCAR-5 ovarian) was 99.5%, the growth (OVCAR-4 ovarian) was 104% and the growth (SK-OV-3 ovarian) was 114%. It also gave a growth (IGROV1 ovarian) of 83.8%, a growth (OVCAR-3 ovarian) of 110% and a growth (HS 578T breast) of 112%. It also gave a growth (NCI/ADR-RES ovarian) of 109%, a growth (T-47D breast) of 80.1% and a growth (BT-549 breast) of 115%. For the same molecule, the growth (MDA-MB-435 melanoma) was 104%, the growth (SW-620 colon) was 109% and the growth (MCF7 breast) was 30.8%. The growth (HCT-116 colon) was 125%, the growth (HCC-2998 colon) was 108% and the growth (KM12 colon) was 101%.
For `O=C(c1ccc(Cl)cc1)N1CCN(c2ccnc3cc(Cl)ccc23)CC1`, the growth (SR leukemia) was 122%, the growth (RPMI-8226 leukemia) was 75.9% and the growth (OVCAR-8 ovarian) was 87.3%. The growth (OVCAR-5 ovarian) was 93%, the growth (OVCAR-4 ovarian) was 70.7% and the growth (SK-OV-3 ovarian) was 93.6%. The growth (IGROV1 ovarian) was 92.9%, the growth (OVCAR-3 ovarian) was 100% and the growth (HS 578T breast) was 99.3%. The growth (NCI/ADR-RES ovarian) was 87.7%, the growth (T-47D breast) was 58% and the growth (BT-549 breast) was 106%. It also gave a growth (MDA-MB-435 melanoma) of 97.5%, a growth (SW-620 colon) of 104% and a growth (MCF7 breast) of 83.7%. The growth (HCT-116 colon) was 81.5% and the growth (HCC-2998 colon) was 108%.
With `N#Cc1c(-c2ccccc2)cc(-c2ccccc2)n(CCCCCC(=O)Nc2ccccc2N)c1=O` the growth (SR leukemia) was 18.5%, the growth (RPMI-8226 leukemia) was -19.2% (active) and the growth (OVCAR-8 ovarian) was 58.8%. It also gave a growth (OVCAR-5 ovarian) of 66.4%, a growth (OVCAR-4 ovarian) of 65.9% and a growth (SK-OV-3 ovarian) of 90.4%. The growth (IGROV1 ovarian) was 45.9%, the growth (OVCAR-3 ovarian) was 59.2% and the growth (HS 578T breast) was 76.2%. It also gave a growth (NCI/ADR-RES ovarian) of 49%, a growth (T-47D breast) of 48.3% and a growth (BT-549 breast) of 49.5%. It also gave a growth (MDA-MB-435 melanoma) of 92.1%, a growth (SW-620 colon) of 86.2% and a growth (MCF7 breast) of 68.4%. For the same molecule, the growth (HCT-116 colon) was 58.1%, the growth (HCC-2998 colon) was 80.5% and the growth (KM12 colon) was 55.3%.
`Cc1c(-c2nc3ccc(F)cc3c(=O)[nH]2)c2ccccc2n1C` gave a growth (SR leukemia) of 11.3%, a growth (RPMI-8226 leukemia) of 40.9% and a growth (OVCAR-8 ovarian) of 46.9%. The growth (OVCAR-5 ovarian) was 79.4%, the growth (OVCAR-4 ovarian) was 59.4% and the growth (SK-OV-3 ovarian) was 43.2%. For the same molecule, the growth (IGROV1 ovarian) was 38.9%, the growth (OVCAR-3 ovarian) was 10.3% and the growth (HS 578T breast) was 3.2% (active). For the same molecule, the growth (NCI/ADR-RES ovarian) was 21.9%, the growth (T-47D breast) was 36.1% and the growth (BT-549 breast) was 43.8%. The growth (MDA-MB-435 melanoma) was -38.8% (active), the growth (SW-620 colon) was 16.1% and the growth (MCF7 breast) was 19.1%. It also gave a growth (HCT-116 colon) of 25.1% and a growth (HCC-2998 colon) of 53%.
Work on `CCCCN[C@H]1CC[C@@]2(C)[C@@H](CC[C@@]3(C)[C@H]2[C@H](O)C[C@H]2/C(=C(\CCC=C(C)C)C(=O)OC)[C@@H](OC(C)=O)C[C@@]23C)[C@@H]1C` yielded a growth (SR leukemia) of 74.5%, a growth (RPMI-8226 leukemia) of 95.9% and a growth (OVCAR-8 ovarian) of 102%. It also gave a growth (OVCAR-5 ovarian) of 91.4%, a growth (OVCAR-4 ovarian) of 102% and a growth (SK-OV-3 ovarian) of 104%. For the same molecule, the growth (IGROV1 ovarian) was 99.2%, the growth (OVCAR-3 ovarian) was 106% and the growth (HS 578T breast) was 87.3%. The growth (NCI/ADR-RES ovarian) was 100%, the growth (T-47D breast) was 105% and the growth (BT-549 breast) was 93.5%. The growth (MDA-MB-435 melanoma) was 98%, the growth (SW-620 colon) was 95.9% and the growth (MCF7 breast) was 90.8%. For the same molecule, the growth (HCT-116 colon) was 102%, the growth (HCC-2998 colon) was 99.3% and the growth (KM12 colon) was 104%.
`O=C(NNc1nccc(Nc2ccc(S(=O)(=O)Nc3ccncc3)cc2)n1)c1ccccc1` gave a growth (SR leukemia) of 87.6%, a growth (RPMI-8226 leukemia) of 95.6% and a growth (OVCAR-8 ovarian) of 99.4%. For the same molecule, the growth (OVCAR-5 ovarian) was 101%, the growth (OVCAR-4 ovarian) was 106% and the growth (SK-OV-3 ovarian) was 107%. For the same molecule, the growth (IGROV1 ovarian) was 102%, the growth (OVCAR-3 ovarian) was 100% and the growth (HS 578T breast) was 110%. It also gave a growth (NCI/ADR-RES ovarian) of 85.4%, a growth (T-47D breast) of 92.6% and a growth (BT-549 breast) of 89.5%. The growth (MDA-MB-435 melanoma) was 105%, the growth (SW-620 colon) was 106% and the growth (MCF7 breast) was 94%. For the same molecule, the growth (HCT-116 colon) was 99.2%, the growth (HCC-2998 colon) was 21.4% and the growth (KM12 colon) was 101%.
`COc1ccc(/C=C2\COc3ccc(O)c(O)c3C2=O)cc1` was tested, and the growth (SR leukemia) was 21.6%, the growth (RPMI-8226 leukemia) was 4.17% (active) and the growth (OVCAR-8 ovarian) was 7.39% (active). For the same molecule, the growth (OVCAR-5 ovarian) was -12.3% (active), the growth (OVCAR-4 ovarian) was 48.4% and the growth (SK-OV-3 ovarian) was 63.5%. For the same molecule, the growth (IGROV1 ovarian) was 1.03% (active), the growth (OVCAR-3 ovarian) was 11.1% and the growth (HS 578T breast) was 19.5%. The growth (NCI/ADR-RES ovarian) was 6.53% (active), the growth (T-47D breast) was 6.94% (active) and the growth (BT-549 breast) was -6.78% (active). For the same molecule, the growth (MDA-MB-435 melanoma) was 11%, the growth (SW-620 colon) was 6.34% (active) and the growth (MCF7 breast) was 19%. For the same molecule, the growth (HCT-116 colon) was 10.8%, the growth (HCC-2998 colon) was 50.7% and the growth (KM12 colon) was 8.91% (active).
In the case of `Cn1c(O)c(C=NCCN=Cc2c(O)n(C)c(=O)n(C)c2=O)c(=O)n(C)c1=O`, the growth (SR leukemia) is reported as -21.9% (active), the growth (RPMI-8226 leukemia) is reported as 80.6% and the growth (OVCAR-8 ovarian) is reported as 103%. It also gave a growth (OVCAR-5 ovarian) of 83.7%, a growth (OVCAR-4 ovarian) of 112% and a growth (SK-OV-3 ovarian) of 107%. The growth (IGROV1 ovarian) was 106%, the growth (OVCAR-3 ovarian) was 102% and the growth (HS 578T breast) was 112%. It also gave a growth (NCI/ADR-RES ovarian) of 104%, a growth (T-47D breast) of 96.1% and a growth (BT-549 breast) of 118%. It also gave a growth (MDA-MB-435 melanoma) of 93.7%, a growth (SW-620 colon) of 107% and a growth (MCF7 breast) of 108%. For the same molecule, the growth (HCT-116 colon) was 81.1%, the growth (HCC-2998 colon) was 92.2% and the growth (KM12 colon) was 98.7%.

Source: PubChem BioAssay (NCI)
